Out of some 310,000 compounds screened, about 14,000 (4.5%) showed an effect of 50% or more. The effect is printed as a negative number. The entries come from a sample that favours strong results as a whole.
Target: human ether-à-go-go-related gene (hERG) potassium channel (human, UniProt Q12809)
Test: primary screen, population patch clamp on CHO cells stably expressing hERG; higher = less effect of the substance
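Also: peak tail current of the secondary pulse compared with the same well before compound.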

Sequence of human ether-à-go-go-related gene (hERG) potassium channel (Q12809 whole entry, looked up): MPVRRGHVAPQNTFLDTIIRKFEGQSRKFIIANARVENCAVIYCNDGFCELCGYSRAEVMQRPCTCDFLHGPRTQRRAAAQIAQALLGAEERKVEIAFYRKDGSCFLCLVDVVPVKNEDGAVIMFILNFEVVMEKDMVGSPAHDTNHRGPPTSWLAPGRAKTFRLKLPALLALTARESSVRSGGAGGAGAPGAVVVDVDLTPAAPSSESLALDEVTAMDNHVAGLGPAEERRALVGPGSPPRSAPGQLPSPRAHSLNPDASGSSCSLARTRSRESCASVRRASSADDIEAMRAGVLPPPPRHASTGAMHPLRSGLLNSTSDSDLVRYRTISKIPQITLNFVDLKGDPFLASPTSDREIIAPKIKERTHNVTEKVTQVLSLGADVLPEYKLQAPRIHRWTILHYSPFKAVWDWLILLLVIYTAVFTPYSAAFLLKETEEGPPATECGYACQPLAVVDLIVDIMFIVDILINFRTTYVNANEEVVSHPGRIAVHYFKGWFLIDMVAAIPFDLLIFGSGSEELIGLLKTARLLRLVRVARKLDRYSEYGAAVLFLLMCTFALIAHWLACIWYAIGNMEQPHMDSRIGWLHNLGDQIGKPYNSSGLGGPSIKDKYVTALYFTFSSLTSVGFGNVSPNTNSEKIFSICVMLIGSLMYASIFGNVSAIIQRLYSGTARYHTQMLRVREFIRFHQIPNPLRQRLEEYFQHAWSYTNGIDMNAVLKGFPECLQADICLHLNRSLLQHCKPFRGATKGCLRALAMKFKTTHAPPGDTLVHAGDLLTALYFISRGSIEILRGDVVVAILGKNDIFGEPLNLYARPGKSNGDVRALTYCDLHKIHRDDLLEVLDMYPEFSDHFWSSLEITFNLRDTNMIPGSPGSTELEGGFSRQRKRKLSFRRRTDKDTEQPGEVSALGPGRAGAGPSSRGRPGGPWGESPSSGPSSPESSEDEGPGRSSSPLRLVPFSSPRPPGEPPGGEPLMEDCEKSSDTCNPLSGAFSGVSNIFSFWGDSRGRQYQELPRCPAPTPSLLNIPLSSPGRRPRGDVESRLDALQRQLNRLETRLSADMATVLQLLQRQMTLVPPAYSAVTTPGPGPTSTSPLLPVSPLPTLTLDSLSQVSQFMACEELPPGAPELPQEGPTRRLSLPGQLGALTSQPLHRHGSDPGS

Row | Compound | hERG current change (%, negative = inhibition) at 10uM [%]
1 | Cc1ccc(-c2cccc(C(=O)NCc3ccccc3)n2)c2ccccc12 | 17.8
2 | COc1ccccc1C(=O)NCC(=O)Nc1ccccc1 | 5.97
3 | CCCOc1ccc(N2C(=O)CC(N(CCc3ccc(OC)cc3)C(=O)c3cccc(F)c3)C2=O)cc1 (centres unmarked) | -8.44
4 | Cl.OC(COc1ccc(Cl)cc1Cl)CN1CCc2ccccc2C1 (centres unmarked) | -58.6
5 | O=C(CN1C(=O)NC(Cc2ccccc2)C1=O)Nc1ccc(OC(F)F)cc1 (centres unmarked) | -66.9
6 | COC(=O)[C@]1(C)N[C@H](c2ccc(SC3CCCCC3)c(OC)c2)[C@@H]2C(=O)N(C)C(=O)[C@@H]21.O=C(O)C(F)(F)F | -16.6
7 | O=C(Nc1cccc2ccccc12)NC1CCCCC1O (centres unmarked) | 0.227
8 | Cl.OC(CNCc1ccncc1)c1ccccc1 (centres unmarked) | 6.97
9 | CC(=O)Nc1c(C(=O)C2CC2)oc2ccccc12 | -7
10 | C#CC[N+](CC)(CC)CC#Cc1ccccc1.[Br-] | 9.22
11 | CCOc1ccc(OCc2ccc(C(=O)N3CCc4ccccc4C3)o2)cc1 | -10.4
12 | O=C(CSc1ncnc2ccccc12)NCc1ccc2c(c1)OCO2 | -16.9
13 | CC(C)CCN(Cc1ccco1)S(=O)(=O)c1ccc(-c2ccc(=O)[nH]n2)s1 | -0.664
14 | COc1ccc(-c2noc(CN3CCC(Cc4ccccc4)CC3)n2)cc1 | -8.3
15 | COC(=O)c1cc2cc(OC)ccc2n1C | 0.821
16 | O=C(Cc1ccccc1)N1CCN(S(=O)(=O)c2cccc([N+](=O)[O-])c2)CC1 | -22.2
17 | CCC1CCCCN1C(=O)CSc1nnc(CNC(=O)c2c(F)cccc2Cl)o1 (centres unmarked) | 10.7
18 | CCN(CC)c1cc(-c2ccccc2)ncn1.Cl | -16.5
19 | CCN(CC)S(=O)(=O)c1ccc(OC(C)C)nc1 | -1.16

Row | Compound | hERG current change (%, negative = inhibition) at 10uM [%]
20 | CC(=NCC1CCCO1)c1c(O)n(-c2ccc(C)cc2)c(=O)[nH]c1=O (centres unmarked) | -8.18
21 | CCN(Cc1ccccc1)Cc1cccc([N+](=O)[O-])c1 | -23.5
22 | Cc1cc(Nc2ccc(F)c(Cl)c2)n2nc(C)nc2n1 | -18
23 | O=C(O)c1ccc(/C=N/N2CCN(C3c4ccccc4-c4ccccc43)CC2)cc1 | 12.1
24 | Cc1[nH]c(=O)[nH]c(=O)c1S(=O)(=O)N1CCOCC1 | 3.26
25 | CN(C)c1ccc(/C=N/NC(=O)c2ccc(Cn3cc(Br)cn3)o2)cc1 | -46.1
26 | O=c1c2ccccc2[nH]c(=S)n1CCN1CCCC1 | -19.1
27 | COC(=O)C1NN=C(C(=O)c2ccc(Br)cc2)C1c1cccc(Br)c1 (centres unmarked) | 2.42
28 | COc1ccc(CSC(=N)N)cc1[N+](=O)[O-].Cl | -3.72
29 | CC(C)CN(C(=O)c1cccc(S(=O)(=O)N2CCCCC2)c1)C1CCS(=O)(=O)C1 (centres unmarked) | 0.956
30 | Cc1ccc(S(=O)(=O)c2ncccc2[N+](=O)[O-])cc1 | -64
31 | Cn1c(=O)c([N+](=O)[O-])c(NCC(O)c2ccccc2)c2ccccc21 (centres unmarked) | -2.03
32 | COc1ccc2cc(CCNC(=O)c3ccc(Br)o3)c(=O)[nH]c2c1 | -9.51
33 | CC(C)OCCCn1c(=NC(=O)c2ccncc2)c(C#N)cc2c(=O)n3ccccc3nc21 | -74.2
34 | COc1cc(NC(=O)CSc2nnc3c(C)cc4c(C)ccc(C)c4n23)c(C(=O)O)cc1OC | 27.1
35 | Cl.O=C(CN1CCCC1)N1c2ccccc2Sc2ccc(Cl)cc21 | 0.273
36 | CC(=O)c1c(N2CCN(c3ccc(F)cc3)CC2)nc(=S)n(-c2ccccc2)c1C | -75
37 | Cc1cccc(NC(=O)NCC(c2ccc(F)cc2)N2CCN(C)CC2)c1 (centres unmarked) | -42.6
38 | CC(C)n1c(Nc2ccccc2)nc2ccccc21 | -1.84

Row | Compound | hERG current change (%, negative = inhibition) at 10uM [%]
39 | COc1ccc(C(=O)C2CCCN(CCO)C2)c(C)c1 (centres unmarked) | 4.23
40 | Cl.c1ccc(Cn2nnnc2CN2CCCC2)cc1 | 2.31
41 | COc1ccc(CNC(=O)COC(=O)CC(NC(N)=O)c2ccc(Cl)cc2)cc1OC (centres unmarked) | 1.27
42 | COc1ccc(C(=O)NC2CC2)cc1OC1CCN(Cc2cc(C)c(C)cc2C)CC1 | -83.1
43 | CCOC(=O)c1oc2ccccc2c1CN1CCCCC1.Cl | -55
44 | O=C(CN1CCN(S(=O)(=O)c2ccc(Br)cc2)CC1)c1ccc(O)c(O)c1 | -76.8
45 | O=C(CN1CCN(C(=O)N2CCOCC2)CC1)Nc1cc(Cl)ccc1Cl | -59.9
46 | COc1ccc(NC(=O)CN(C)C(=O)Cc2ccc(S(=O)(=O)N3CCOCC3)s2)cc1 | 8.92
47 | COCCCn1c(C)csc1=Nc1cccnc1 | 4.68
48 | Cc1ccc(C(=O)N2CCc3ccccc32)cc1 | -7.42
49 | COCCNC(=O)c1cc(-c2ccccn2)nc2ccc(S(=O)(=O)N3CCC(C)CC3)cc12 | -61.8
50 | N/C(=N\OC(=O)CSc1ccccc1)c1ccccn1 | 6.31
51 | COc1ccc(CN2CCCC(C(=O)c3cccc(Cl)c3)C2)cc1 (centres unmarked) | -57.4
52 | Cc1ccc(S(=O)(=O)N2CCC(C(=O)NNC(=O)c3ccccc3)CC2)cc1 | 18.9
53 | C#Cc1ccc([C@@H]2C=C(C(=O)Nc3ccccc3)O[C@H](OCC)[C@H]2CCCO)cc1 | -22.2
54 | Cc1ccc2c(c1)Sc1ccccc1CC2=O | -20.9
55 | CCOc1cc(NC(=O)c2ccccn2)c(OCC)cc1NC(=O)c1ccc(C)cc1 | -13.7
56 | CN(C)CCn1c2c(c(SCC(=O)Nc3nccs3)nc1=O)CCCC2 | -30

From publication PMC4336329 (PLoS ONE, 2015)
